The results in this text go back to PubChem BioAssay (NCATS).

Structures are written as SMILES. Results filed as inconclusive are left out. A call without a number means that no potency is given here. Active and inactive are the calls of the source. Calls follow the shape of the dose curve; as a rule, active = well fitted cell-killing curve with a large enough effect; inconclusive = small, poorly fitted or top-dose-only effect, or effect the other way; inactive = no such curve, though single readings can be large or run the other way.
Potency is read from the fitted curve at half-maximal effect.

The assay in a line: Quantitative highthroughput screen to assess conditional lethalithy of SEM cells grown in RPMI1640 with unreated serum (RPMI+s) (AID 1963883). Also: nearly all actives have a fitted effect of over 35% in size. As to conditions: SEM B-ALL cells, CellTiter-Glo viability, 48 h; series mostly up to 45.8 µM. An excerpt:
Assay Provider: Jason Cantor Ph.D.
Department of Biochemistry
University of Wisconsin-Madison, Madison, WI, USA
Chemical screening studies have identified drug sensitivities across hundreds of cancer cell lines but most putative therapeutics fail to translate. Discovery and development of drug candidates in models that more accurately reflect nutrient levels in human blood is a major challenge. Here we performed high-throughput screens in conventional versus Human Plasma-Like Medium (HPLM) to identify compounds that were "missed" when screening using the artificial culture condition. Sets of conditional anticancer compounds spanned phases of clinical development and included non-oncology drugs were assessed. […] We also traced conditional phenotypes for several chemotherapeutics to availability of HPLM-specific metabolites and confirmed others for compounds whose reported targets are encoded by nonessential genes. Our findings establish generalizable strategies for exploiting conditional lethality in HPLM to reveal therapeutic candidates and mechanisms of action in cancer cells.
Described herein are the results of each viability screens against three cell lines: NOMO1 (an acute myeloid leukemia cell line); P12-Ichikawa (a T-cell acute lymphoblastic leukemia); and SEM (a B-cell ALL). Each assay was screened using 3 different cell culture media: homemade human plasma-Like medium with 10% dialyzed fetal bovine serum (HPLM+ds); RPMI1640 with 10% untreated FBS and 5mM glucose (RPMI+s); and RPMI1640 with 10% dialyzed fetal bovine serum and 5 mM glucose (RPMI+ds).
PROTOCOL TABLE (as described by Inglese J, Shamu CE and Guy RK. 2007)
SEQUENCE No. (e.g., 1, 2, 3, etc.); […] (e.g., Cells, Incubation, Reagent, etc.); VALUE and DESCRIPTION.
1; Cells; 5 uL; white, solid bottom 1536-well Greiner assay plate.
2; Compounds; 23 nL; Kalypsis pin tool (Wako USA) equipped with a 1536-well pin head to transfer to the assay plates.
3; Incubation; 48 hours; 37C incubation.
4; Reagent; 3 uL; CellTiter Glo (Promega).
5; Incubation; 5 min, room temperature
6; Detection; Luminescence, Viewlux PerkinElmer.
NOTES (numbers refer to Sequence numbers above)
1. Briefly, 5 ul of cell reagent was dispensed using a Multidrop Combi Dispenser. The NOMO1 and SEM cells were plated at 500 cells/well and the P12-Ichikawa line at 1000 cells/well.
2. After seeding the cells, 23 nL of MIPE 4.1 library compounds (in DMSO) were added to each plate using a Kalypsys 1536 Pintool dispenser. Bortezomib at final concentration of […] and DMSO were added to each plate as positive and negative controls respectively. For each screen, MIPE 4.1 compounds were added over an eleven-point concentration range […] in 3-fold dilutions.
3. Each plate was covered with a stainless steel gasketed lid to prevent evaporation and incubated for 48 hour at 37C, 95% relative humidity, and 5% CO2.
4-5. Three microliter CellTilter-GloTM luminescent substrate mix (Promega) reagent was added to the assay plate and incubated at room temperature for 5 min.
6. The luminescence signal was measured using a ViewLux (PerkinElmer) multiplate reader with a 2 second exposure time per plate. Data for each compound were normalized as percent viability such that measurements for DMSO and the empty well controls in each plate were defined as 100% and 0%, respectively.
A general note: Cellular ATP, detected with luciferase, serves as a proxy for viable cell number.
Take `O=C1CCC[C@@H]2[C@H]3CCCN4CCC[C@@H](CN12)[C@@H]34`: the Potency result is “inactive”.
`NC1CC1c1ccccc1` (stereo not given): the Potency result was “inactive”.
On to `CC(C)N(CCNC(=O)CN1CCCC1=O)C(C)C`, for which the Potency entry was “inactive”.
Regarding `C[C@]12CC[C@H]3[C@@H](CC[C@@]45O[C@H]4C(O)=C(C#N)C[C@]35C)[C@H]1CC[C@H]2O`, the Potency is 18.7 µM (active).
As for `CN(C)CCN(C)CCc1ccc(Cl)c(Cl)c1`, the entry is “inactive”; as for `COc1cc2cc(c1Cl)N(C)C(=O)C[C@H](OC(=O)C(C)C)[C@]1(C)O[C@H]1[C@H](C)[C@@H]1C[C@@](O)(NC(=O)O1)[C@H](OC)C=CC=C(C)C2`, “inactive”; as for `C[C@@]12OC(=O)[C@]1([C@@H](O)[C@@H]1C=CCCC1)NC(=O)[C@H]2CCCl`, 0.0526 µM (active).
On to `CN[C@@H]1Cc2cccc3[nH]c(=O)n(c23)C1`, for which the Potency entry is “inactive”.
For `O=C(O)C(=O)c1cn(Cc2ccccc2)c2ccc(-c3ccc(OC(F)(F)F)cc3)cc12` the value was “inactive”.
`CCCC[N+]1(C)[C@H]2CC(OC(=O)[C@H](CO)c3ccccc3)C[C@H]1[C@H]1O[C@H]12` (stereo not given in full): the Potency entry is “inactive”.
Turning to `C[C@]12CCC(=O)C(O)=C1CC[C@@H]1[C@H]3CCC(=O)[C@@]3(C)CC[C@@H]12`, the Potency result was “inactive”.
For the compound `COc1cc(C(=O)N2CC[C@@H](O)[C@@H](N)C2)cc2nc(-c3cc4ccccc4n3CC3CC3)n(C)c12`, the Potency was 0.186 µM (active).
With `CC(C)(O)C=CC(=O)[C@](C)(O)[C@H]1[C@H](O)C[C@]2(C)[C@@H]3CC=C4[C@@H](C=C(O)C(=O)C4(C)C)[C@]3(C)C(=O)C[C@@]12C`, the Potency is 0.0469 µM (active).
As for `CN(C)[C@@H]1C(=O)C(C(N)=O)=C(O)[C@@]2(O)C(=O)C3=C(O)c4c(O)cccc4[C@@](C)(O)[C@H]3C[C@@H]12`, the Potency result was “inactive”.
On to `O=c1[nH]c2ccccc2n1CCCN1CCC(n2c(=O)[nH]c3cc(Cl)ccc32)CC1`, for which the Potency result is “inactive”.
As to `CN1C(=O)CCS(=O)(=O)C1c1ccc(Cl)cc1` (stereo not given), the Potency entry was “inactive”.
Take `CC[C@@H]1[C@@H](C)O[C@@](O)([C@@H](C)[C@H](O)[C@H](C)[C@H]2OC(=O)C=CC=C[C@@H](C)[C@@H]([C@@H](C)[C@@H](O)[C@H](C)[C@@]3(O)C[C@H](O[C@H]4C[C@H](O)[C@H](O)[C@H](C)O4)[C@H](CC)[C@@H](C)O3)OC(=O)C=CC=C[C@@H]2C)C[C@H]1O[C@H]1C[C@H](O)[C@H](O)[C@H](C)O1`: the Potency was 2.64 µM (active).
With `CCOC(=O)c1cncn1[C@H](C)c1ccccc1`, the Potency entry is “inactive”.
For `CCC1(c2ccc(N)cc2)CCC(=O)NC1=O` (stereo not given) the value was “inactive”; for `CCCC(C)(COC(N)=O)COC(=O)NC(C)C` (stereo not given), “inactive”; for `CC(C)[C@]12O[C@@H]1[C@@H]1O[C@]13[C@]1(O[C@H]1C[C@@H]1C4=C(CC[C@@]13C)C(=O)OC4)[C@H]2O`, 0.0012 µM (active).
For `CCOC(=O)Nc1ccc(NCc2ccc(F)cc2)cc1N`, the Potency result is “inactive”.
For `CC1=C(O)C(=O)C=C2C1=CC=C1[C@@]2(C)CC[C@@]2(C)[C@@H]3C[C@](C)(C(=O)O)CC[C@]3(C)CC[C@]12C` the value was 2.64 µM (active); for `CN(C)CCc1ccc(O)cc1`, “inactive”; for `CC(=O)N(C)c1cccc(-c2ccnc3c(C(=O)c4cccs4)cnn23)c1`, “inactive”.
With `C[C@@H]1[C@H](O)[C@@H](C)C=CC=CCCC=CC=CC=CC=C[C@H](O[C@H]2O[C@@H](C)[C@H](O)[C@@H](N)[C@@H]2O)CC2O[C@](O)(C[C@@H](O)[C@H](O)CC[C@@H](O)C[C@@H](O)C[C@@H](O)CC(=O)O[C@H]1C)C[C@H](O)[C@H]2C(=O)O`, the Potency result was “inactive”.
As for `C[C@@H]1CC[C@@]2(OC1)O[C@H]1C[C@H]3[C@@H]4CC=C5C[C@@H](O[C@@H]6O[C@H](CO)[C@@H](O[C@@H]7O[C@@H](C)[C@H](O)[C@@H](O)[C@@H]7O)[C@H](O)[C@@H]6O[C@@H]6O[C@@H](C)[C@H](O)[C@@H](O)[C@@H]6O)CC[C@]5(C)[C@@H]4CC[C@]3(C)[C@@H]1[C@H]2C`, the Potency was 14.8 µM (active).
As to `CC=C(C)C(=O)O[C@H]1C(C)=C2[C@@H]3OC(=O)[C@@](C)(O)[C@@]3(O)[C@@H](OC(=O)CCC)C[C@](C)(OC(C)=O)[C@@H]2[C@@H]1OC(=O)CCCCCCC`, the Potency is 0.0332 µM (active).
With `COC1=C[C@@H]2[C@@H]3Cc4ccc(OC)c(O)c4[C@]2(CCN3C)CC1=O`, the Potency entry was “inactive”.
As for `COc1ccc(C(=O)c2c(C)n(CCN3CCOCC3)c3ccccc23)cc1`, the entry is “inactive”; as for `CC(=Cc1csc(C)n1)[C@@H]1C[C@H]2O[C@]2(C)CCC[C@H](C)[C@@H](O)[C@@H](C)C(=O)C(C)(C)[C@@H](O)CC(=O)O1`, “inactive”.
For `C[C@@H]1[C@@H](CC(C[C@H]2O[C@@H]3O[C@]4(C)CC[C@@H]5[C@H](C)CC[C@@H]([C@H]2C)[C@@]35OO4)C[S+](=O)([O-])c2ccc(COC(=O)N(C)C)cc2)O[C@@H]2O[C@]3(C)CC[C@H]4[C@H](C)CC[C@@H]1[C@@]24OO3` (stereo not given in full) the value was 0.418 µM (active).
For `CCN1CCN(C(=O)Cc2ccc(Nc3ncc(F)c(Nc4ccc(C(=O)Nc5ccccc5Cl)cc4)n3)cc2)CC1` the value was 5.9 µM (active); for `C[C@]12CC[C@@H]3c4ccc(OC(=O)N(CCCl)CCCl)cc4CC[C@H]3[C@@H]1CC[C@@H]2OP(=O)(O)O`, 14.8 µM (active).
`COC[C@@H](NC(C)=O)C(=O)NCc1ccccc1`: the Potency entry was “inactive”.
As for `C[C@]12CCC(=O)C=C1CC[C@@H]1[C@H]3CC[C@](C)(O)[C@@]3(C)CC[C@@H]12`, the Potency result is “inactive”.
As for `C[C@]12CC[C@H](O)CC1=CC[C@H]1[C@H]3CCC(=O)[C@@]3(C)CC[C@@H]12`, the entry is “inactive”.
For `CCOP(=O)(OCC)C(C)NC(=O)N(CCCl)N=O` (stereo not given) the value was “inactive”.
As for `Cc1nc(-c2ccc(-c3ccc(C(=O)N4CCc5cc6c(cc54)C4(CCN(C)CC4)CO6)cc3)c(C)c2)no1`, the entry is “inactive”; as for `O=C(O)c1nn(Cc2ccc(Cl)cc2Cl)c2ccccc12`, “inactive”.
